Values without a mark were called inactive.

Chain of UniProt Q9Y639 (Q9Y639 whole entry): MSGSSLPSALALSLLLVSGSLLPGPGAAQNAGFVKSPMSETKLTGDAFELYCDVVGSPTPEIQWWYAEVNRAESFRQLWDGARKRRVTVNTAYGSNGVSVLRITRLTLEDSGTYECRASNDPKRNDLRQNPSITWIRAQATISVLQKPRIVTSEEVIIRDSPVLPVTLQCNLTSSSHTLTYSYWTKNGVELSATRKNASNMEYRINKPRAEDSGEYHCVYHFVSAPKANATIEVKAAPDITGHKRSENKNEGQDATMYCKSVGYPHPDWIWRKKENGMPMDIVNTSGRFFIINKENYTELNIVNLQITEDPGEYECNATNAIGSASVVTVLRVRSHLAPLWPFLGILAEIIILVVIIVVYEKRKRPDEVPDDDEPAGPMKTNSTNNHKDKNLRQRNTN
Chain of UniProt P04083 (P04083 whole entry): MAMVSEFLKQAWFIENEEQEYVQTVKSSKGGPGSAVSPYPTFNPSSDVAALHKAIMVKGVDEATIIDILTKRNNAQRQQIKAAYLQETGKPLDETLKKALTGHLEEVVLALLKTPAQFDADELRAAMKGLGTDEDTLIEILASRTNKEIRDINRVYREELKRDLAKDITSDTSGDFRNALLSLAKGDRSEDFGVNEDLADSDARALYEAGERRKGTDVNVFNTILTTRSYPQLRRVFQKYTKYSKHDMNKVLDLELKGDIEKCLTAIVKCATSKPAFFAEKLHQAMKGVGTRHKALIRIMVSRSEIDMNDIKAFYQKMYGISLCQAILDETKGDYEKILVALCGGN
Chain of UniProt P52272 (P52272 whole entry): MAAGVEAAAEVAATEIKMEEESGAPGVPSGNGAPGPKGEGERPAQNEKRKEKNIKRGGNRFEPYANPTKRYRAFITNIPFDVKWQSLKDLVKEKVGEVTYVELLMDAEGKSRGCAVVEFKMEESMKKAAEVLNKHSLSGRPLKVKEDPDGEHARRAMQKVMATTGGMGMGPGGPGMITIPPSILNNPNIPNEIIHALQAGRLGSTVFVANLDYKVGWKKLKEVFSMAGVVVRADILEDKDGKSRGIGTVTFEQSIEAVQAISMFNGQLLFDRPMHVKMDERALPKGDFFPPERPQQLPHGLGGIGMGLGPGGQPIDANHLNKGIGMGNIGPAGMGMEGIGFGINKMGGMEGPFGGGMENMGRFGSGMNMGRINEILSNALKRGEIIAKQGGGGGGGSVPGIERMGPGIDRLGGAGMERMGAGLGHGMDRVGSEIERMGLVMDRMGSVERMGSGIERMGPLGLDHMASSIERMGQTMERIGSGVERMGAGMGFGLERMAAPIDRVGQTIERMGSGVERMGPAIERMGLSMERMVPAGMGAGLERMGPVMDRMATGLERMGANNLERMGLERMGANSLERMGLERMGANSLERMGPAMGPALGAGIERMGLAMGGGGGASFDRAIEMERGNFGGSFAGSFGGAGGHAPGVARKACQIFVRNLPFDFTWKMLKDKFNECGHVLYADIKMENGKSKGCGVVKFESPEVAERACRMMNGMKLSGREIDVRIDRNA
Chain of UniProt Q9UKV3 (Q9UKV3 whole entry): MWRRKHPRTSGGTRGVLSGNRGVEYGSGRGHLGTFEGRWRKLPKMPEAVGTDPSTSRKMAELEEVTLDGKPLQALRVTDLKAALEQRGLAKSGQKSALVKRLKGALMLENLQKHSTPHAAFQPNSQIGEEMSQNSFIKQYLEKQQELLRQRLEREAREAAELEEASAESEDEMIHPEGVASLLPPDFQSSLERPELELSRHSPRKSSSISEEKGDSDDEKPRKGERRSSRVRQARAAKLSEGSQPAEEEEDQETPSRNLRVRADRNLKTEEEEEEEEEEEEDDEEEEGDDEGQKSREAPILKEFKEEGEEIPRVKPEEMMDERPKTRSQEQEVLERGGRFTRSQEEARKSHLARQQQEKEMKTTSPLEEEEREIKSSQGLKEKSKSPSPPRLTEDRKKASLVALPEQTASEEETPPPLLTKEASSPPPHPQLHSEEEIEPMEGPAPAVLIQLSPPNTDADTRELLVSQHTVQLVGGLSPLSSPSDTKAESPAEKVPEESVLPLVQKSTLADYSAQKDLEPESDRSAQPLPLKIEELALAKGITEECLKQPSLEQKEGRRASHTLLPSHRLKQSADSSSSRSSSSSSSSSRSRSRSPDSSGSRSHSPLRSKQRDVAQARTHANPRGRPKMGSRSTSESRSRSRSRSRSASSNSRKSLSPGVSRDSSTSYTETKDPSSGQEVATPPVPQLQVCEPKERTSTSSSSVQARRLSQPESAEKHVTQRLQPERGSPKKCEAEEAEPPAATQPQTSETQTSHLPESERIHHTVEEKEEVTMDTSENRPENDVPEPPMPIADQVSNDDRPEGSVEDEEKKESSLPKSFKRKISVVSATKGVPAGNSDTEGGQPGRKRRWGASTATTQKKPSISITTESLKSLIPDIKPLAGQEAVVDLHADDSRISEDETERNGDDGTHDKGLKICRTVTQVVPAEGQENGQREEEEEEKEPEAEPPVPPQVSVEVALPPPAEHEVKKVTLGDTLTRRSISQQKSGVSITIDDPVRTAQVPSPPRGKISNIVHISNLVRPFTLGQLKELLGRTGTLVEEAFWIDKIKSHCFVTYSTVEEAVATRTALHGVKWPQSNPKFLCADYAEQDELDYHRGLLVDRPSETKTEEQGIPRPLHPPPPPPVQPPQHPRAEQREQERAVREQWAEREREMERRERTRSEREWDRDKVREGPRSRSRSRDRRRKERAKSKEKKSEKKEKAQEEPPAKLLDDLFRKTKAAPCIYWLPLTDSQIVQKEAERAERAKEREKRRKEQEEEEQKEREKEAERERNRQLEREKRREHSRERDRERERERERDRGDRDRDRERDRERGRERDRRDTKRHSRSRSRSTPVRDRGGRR
Chain of UniProt P35052 (P35052 whole entry): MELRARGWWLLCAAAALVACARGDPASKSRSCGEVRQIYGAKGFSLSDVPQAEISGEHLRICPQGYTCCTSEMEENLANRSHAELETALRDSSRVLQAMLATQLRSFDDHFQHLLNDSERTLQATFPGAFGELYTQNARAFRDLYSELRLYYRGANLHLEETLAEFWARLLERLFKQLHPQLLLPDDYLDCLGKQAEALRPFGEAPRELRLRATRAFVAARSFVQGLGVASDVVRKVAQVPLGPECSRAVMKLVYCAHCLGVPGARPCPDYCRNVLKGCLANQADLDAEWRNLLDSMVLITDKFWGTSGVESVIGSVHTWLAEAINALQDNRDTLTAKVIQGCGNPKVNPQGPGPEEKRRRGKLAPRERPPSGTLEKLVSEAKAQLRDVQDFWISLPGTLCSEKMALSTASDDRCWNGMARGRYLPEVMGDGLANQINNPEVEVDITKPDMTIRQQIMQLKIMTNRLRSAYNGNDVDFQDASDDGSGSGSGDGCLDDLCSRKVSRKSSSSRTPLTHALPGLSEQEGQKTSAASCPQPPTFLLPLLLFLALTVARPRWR
Chain of UniProt Q14574 (Q14574 whole entry): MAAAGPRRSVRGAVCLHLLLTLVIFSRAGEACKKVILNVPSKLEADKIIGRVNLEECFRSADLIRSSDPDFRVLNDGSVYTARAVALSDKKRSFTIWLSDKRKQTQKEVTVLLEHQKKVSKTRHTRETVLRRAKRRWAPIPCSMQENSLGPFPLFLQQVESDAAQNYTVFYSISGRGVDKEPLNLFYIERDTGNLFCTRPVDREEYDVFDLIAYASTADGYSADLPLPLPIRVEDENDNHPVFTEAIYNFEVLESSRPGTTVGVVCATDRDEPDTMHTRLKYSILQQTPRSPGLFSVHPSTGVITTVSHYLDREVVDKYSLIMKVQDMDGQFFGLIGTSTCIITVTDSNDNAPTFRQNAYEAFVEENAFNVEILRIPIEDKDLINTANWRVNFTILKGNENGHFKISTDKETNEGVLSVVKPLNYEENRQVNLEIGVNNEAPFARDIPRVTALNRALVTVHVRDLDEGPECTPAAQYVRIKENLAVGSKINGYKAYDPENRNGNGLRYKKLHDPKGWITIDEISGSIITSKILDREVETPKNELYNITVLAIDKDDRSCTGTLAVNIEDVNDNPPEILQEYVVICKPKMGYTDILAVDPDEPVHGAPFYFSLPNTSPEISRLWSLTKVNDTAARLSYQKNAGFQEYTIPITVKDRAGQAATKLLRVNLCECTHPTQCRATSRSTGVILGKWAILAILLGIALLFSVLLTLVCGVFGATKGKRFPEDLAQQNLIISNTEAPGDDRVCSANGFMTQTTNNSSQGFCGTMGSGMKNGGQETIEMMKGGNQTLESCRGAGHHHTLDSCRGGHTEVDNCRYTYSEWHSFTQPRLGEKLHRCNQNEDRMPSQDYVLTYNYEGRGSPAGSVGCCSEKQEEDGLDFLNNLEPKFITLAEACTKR
Chain of UniProt P04899 (P04899 whole entry): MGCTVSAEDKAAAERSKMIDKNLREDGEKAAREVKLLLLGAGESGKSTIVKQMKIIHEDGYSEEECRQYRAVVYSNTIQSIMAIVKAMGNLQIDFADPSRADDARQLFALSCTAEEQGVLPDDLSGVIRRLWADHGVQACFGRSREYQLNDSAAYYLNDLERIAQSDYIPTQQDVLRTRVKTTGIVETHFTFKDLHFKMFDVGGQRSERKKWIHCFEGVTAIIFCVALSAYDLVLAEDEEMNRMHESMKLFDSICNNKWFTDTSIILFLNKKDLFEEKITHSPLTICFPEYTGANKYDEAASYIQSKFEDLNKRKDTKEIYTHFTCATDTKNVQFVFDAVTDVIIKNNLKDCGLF
Chain of UniProt P09382 (P09382 whole entry): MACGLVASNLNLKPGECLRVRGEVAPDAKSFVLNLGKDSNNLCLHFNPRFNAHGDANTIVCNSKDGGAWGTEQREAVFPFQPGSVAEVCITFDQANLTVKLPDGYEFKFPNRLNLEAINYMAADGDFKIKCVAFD
Chain of UniProt Q99497 (Q99497 whole entry): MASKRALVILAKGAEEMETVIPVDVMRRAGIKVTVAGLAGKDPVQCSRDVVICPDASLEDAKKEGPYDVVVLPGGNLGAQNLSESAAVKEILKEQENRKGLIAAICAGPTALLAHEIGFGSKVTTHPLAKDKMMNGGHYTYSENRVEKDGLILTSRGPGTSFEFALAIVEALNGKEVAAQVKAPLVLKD

Compound in the test: C#CCNC(=O)CCSSCCC(=O)NCCc1ccc(C=O)c(C=O)c1
Description: lysine labeling ratio R10:1 (500 µM / 50 µM probe), SILAC-ABPP in living cells; higher = lower intrinsic lysine reactivity toward the probe, active = 2 or less. Particulars: HeLa; probe concentrations 500 vs 50 µM. In short, it runs like this:
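Living SILAC light and heavy HeLa cells in PBS at room temperature were treated with an alkyne-tagged, disulfide-linked lysine probe at 50 µM or 500 µM, with forward and reverse label swaps. The mixed lysates were clicked to biotin-azide, digested with trypsin, captured on neutravidin, released with DTT, alkylated and run by LC-MS/MS on a TIMS-TOF Pro. R for each lysine is the filtered median high-probe/low-probe MS1 peptide ratio, taken again as the median over forward and reverse replicates. Any value above 20 is set to 20.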
For “LGALS1 (lysine site: K64) (UniProt P09382)”, the “lysine labeling ratio R10:1” value is 3.47.
To “HSPG2 (lysine site: K4023) (UniProt P98160)” belongs 5.16; to “HNRNPA2B1 (lysine site: K173) (UniProt P22626)”, 7.67.
To “CLTC (lysine site: K637) (UniProt Q00610)” belongs 2.63; to UniProt Q15149 (lysine site: K2318), 4.26.
Consider “ACIN1 (lysine site: K143) (UniProt Q9UKV3)”, for which the “lysine labeling ratio R10:1” value was 0.535 (active).
To UniProt Q14574 (lysine site: K180) belongs 1.97 (active).
To “ANXA1 (lysine site: K185) (UniProt P04083)” belongs 3.58.
In the case of “SERPINH1 (lysine site: K94) (UniProt P50454)” it was 3.29; in that of “NPTN (lysine site: K244) (UniProt Q9Y639)”, 8.84.
Consider “NPTN (lysine site: K260) (UniProt Q9Y639)”, for which the “lysine labeling ratio R10:1” value is 1 (active).
To “CYR61 (lysine site: K208) (UniProt O00622)” belongs 2.96.
Take “GPC1 (lysine site: K236) (UniProt P35052)”: the “lysine labeling ratio R10:1” value was 3.17.
To “HNRNPC (lysine site: K170) (UniProt P07910)” belongs 2.35; to “LMAN1 (lysine site: K87) (UniProt P49257)”, 3.85.
In the case of UniProt P61981 (lysine site: K142) it was 3.71; in that of “CDH13 (lysine site: K74) (UniProt P55290)”, 5.06; in that of “HMOX1 (lysine site: K243) (UniProt P09601)”, 1.07 (active).
In the case of “EFNB2 (lysine site: K83) (UniProt P52799)” it was 2.34; in that of “ITGA2 (lysine site: K718) (UniProt P17301)”, 2.51; in that of “DDX23 (lysine site: K196) (UniProt Q9BUQ8)”, 1.64 (active).
Take “SPTBN1 (lysine site: K1939) (UniProt Q01082)”: the “lysine labeling ratio R10:1” value is 3.41.
On to “GNAI2 (lysine site: K313) (UniProt P04899)”, for which the “lysine labeling ratio R10:1” value was 1.06 (active).
In the case of “HNRNPM (lysine site: K242) (UniProt P52272)” it was 1.67 (active); in that of “HNRNPA1 (lysine site: K350) (UniProt P09651)”, 3.42; in that of “ICAM1 (lysine site: K469) (UniProt P05362)”, 4.19.
To “STS (lysine site: K368) (UniProt P08842)” belongs 1.48 (active).
For “ANXA1 (lysine site: K166) (UniProt P04083)”, the “lysine labeling ratio R10:1” value was 1.32 (active).
In the case of UniProt P26639 (lysine site: K694) it was 1.36 (active).
In the case of “DISP1 (lysine site: K908) (UniProt Q96F81)” it was 3.35.
To “FLNB (lysine site: K960) (UniProt O75369)” belongs 1.54 (active).
Take “FLNA (lysine site: K1372) (UniProt P21333)”: the “lysine labeling ratio R10:1” value was 2.93.
In the case of “HNRNPM (lysine site: K239) (UniProt P52272)” it was 1.67 (active); in that of “LMO7 (lysine site: K1264) (UniProt Q8WWI1)”, 4.64.
To “THBS1 (lysine site: K919) (UniProt P07996)” belongs 1.72 (active); to “MCAM (lysine site: K286) (UniProt P43121)”, 2.67; to “DDX5 (lysine site: K207) (UniProt P17844)”, 4.37.
UniProt Q00341 (lysine site: K510): the “lysine labeling ratio R10:1” value was 0.655 (active).
In the case of UniProt P06576 (lysine site: K133) it was 3.53.
To “PARK7 (lysine site: K148) (UniProt Q99497)” belongs 3.31.

Values taken from the supplement of paper PMC11001985.
